# Experimental data from PubChem BioAssay.
# Activity calls are given as the source filed them.
# Assays:
# [1] = optical density shifts of acrAB sulA E. coli – strain DRC41, OD650, 48 h, E. coli filamentation inducer project, primary screen (AID 1152); conditions: higher = more signal, called active from +8 up or from −8 down;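 further: E. coli MC1000 strain DRC41 lacking acrAB efflux pump and sulA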
# [2] = probe aLefty1 binding on compound microarray – biochemical, small-molecule microarray, 635/667 nm fluorescence, primary screen (AID 1153); conditions: higher = more signal;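 further: score merges spot fluorescence with signal-to-noise ratio from the scanned slide images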
# [3] = plasmodial surface anion channel blockers, osmotic lysis – cell-based, P. falciparum Indochina, OD700, 1 h, primary screen (AID 1154); conditions: P. falciparum Indochina infected RBC osmotic lysis, higher = more signal, called active from +8 up or from −8 down
# [4] = plasmodial surface anion channel blockers, osmotic lysis – cell-based, P. falciparum Indochina, OD700, 2 h, primary screen (AID 1155);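 further: lysis reports solute entry through the parasite surface anion channel PSAC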; conditions: P. falciparum Indochina infected erythrocytes, higher = more signal, called active from +8 up or from −8 down
# [5] = changes in parasitized red cell lysis, either direction – P. falciparum Indochina, OD700, 3 h, PSAC antagonist project, primary screen (AID 1156); conditions: P. falciparum-infected erythrocytes, osmotic lysis, higher = more signal, called active from +8 up or from −8 down
# [6] = plasmodial surface anion channel blockers, osmotic lysis – cell-based, P. falciparum Indochina, OD700, 18 h, primary screen (AID 1157); conditions: P. falciparum Indochina infected erythrocytes, osmotic lysis OD700, 18 h; higher = more signal, called active from +8 up or from −8 down
# [7] = S6 kinase pathway phospho-S6 level changes – cell-based, A549, cytoblot, luminescence, serum-stimulated, primary screen (AID 1158); conditions: 5 h, higher = more signal;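 further: serum-stimulated A549 lung adenocarcinoma cells; signal is phosphorylated S6 detected by cytoblot immunostaining with HRP secondary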
# [8] = molecular target: NADPH oxidase 2 (Homo sapiens) (UniProt P04839); experiment: compounds shifting NOX2 Amplex Red fluorescence – cell-based, HEK293-NOX2, PMA-stimulated, NOX inhibitor project, primary screen (AID 1159); conditions: 45 min, higher = more signal, called active from +8 up or from −8 down; further: test concentration not given here
# [9] = molecular target: NADPH oxidase 4 (Homo sapiens) (UniProt Q9NPH5); experiment: compounds shifting NOX4 Amplex Red fluorescence – cell-based, HEK293-NOX4, tetracycline-induced, NOX inhibitor project, primary screen (AID 1160); conditions: HEK293-NOX4, Amplex Red H2O2 fluorescence, 45 min; higher = more signal, called active from +8 up or from −8 down
# [10] = molecular target: NADPH oxidase 5 (Homo sapiens) (UniProt Q96PH1); experiment: compounds shifting NOX5 Amplex Red fluorescence – cell-based, HEK293-NOX5, NOX inhibitor project, primary screen (AID 1161); conditions: HEK293-NOX5, ionomycin, 45 min, higher = more signal
# [11] = compound effects on lung adenocarcinoma cell viability – A549, calcein-AM fluorescence, 48 h, basal, profiling panel (AID 1162); conditions: higher = more signal; further: test concentration not given here
# [12] = compound effects on differentiated 3T3-L1 adipocyte viability – cell-based, 3T3-L1 adipocytes, calcein-AM fluorescence, 48 h, basal, profiling panel (AID 1163); conditions: 3T3-L1 adipocytes viability, higher = more signal; further: test concentration not given here
# [13] = compound effects on hepatocellular carcinoma cell viability – HepG2, calcein-AM fluorescence, 48 h, basal, profiling panel (AID 1164); conditions: higher = more signal; further: test concentration not given here
# [14] = compound effects on multiple myeloma cell viability – MM1S, calcein-AM fluorescence, 48 h, basal, profiling panel (AID 1165); conditions: higher = more signal; further: test concentration not given here
# [15] = calcein-AM signal in unstimulated myeloma cells – cell-based, calcein-AM fluorescence, 48 h, PK04 Diversity Set, profiling panel (AID 1166); conditions: RPMI8226 myeloma viability, higher = more signal;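 further: cells grown under basal conditions without added stimulus; test concentration not given here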
# [16] = JC-1 mitochondrial signal, unstimulated HepG2 cells – cell-based, JC-1 fluorescence, 24 h, 100 nL compound, profiling panel (AID 1167); conditions: HepG2 mitochondrial potential, higher = more signal; further: test concentration not given here
# [17] = JC-1 mitochondrial signal, unstimulated adipocytes – cell-based, JC-1 fluorescence, 3T3-L1 adipocytes, 24 h, 100 nL compound, profiling panel (AID 1168); conditions: JC-1 mitochondrial fluorescence, higher = more signal, called active from +8 up or from −8 down; further: test concentration not given here
# [18] = JC-1 mitochondrial signal, unstimulated myeloma cells – cell-based, JC-1 fluorescence, RPMI8226, 24 h, 100 nL compound, profiling panel (AID 1169); conditions: JC-1 mitochondrial potential fluorescence, higher = more signal; further: test concentration not given here
# [19] = JC-1 mitochondrial signal, unstimulated MM1S myeloma – cell-based, JC-1 fluorescence, 24 h, 100 nL compound, profiling panel (AID 1170); conditions: MM1S mitochondrial potential, higher = more signal; further: test concentration not given here
# [20] = resazurin metabolic signal in A549 cells – cell-based, resazurin fluorescence, 24 h, PK04 Diversity Set, profiling panel (AID 1171); conditions: A549 viability, higher = more signal, called active from +8 up or from −8 down; further: test concentration not given here
# Sequence of NADPH oxidase 2 (Homo sapiens) (P04839 whole entry, looked up): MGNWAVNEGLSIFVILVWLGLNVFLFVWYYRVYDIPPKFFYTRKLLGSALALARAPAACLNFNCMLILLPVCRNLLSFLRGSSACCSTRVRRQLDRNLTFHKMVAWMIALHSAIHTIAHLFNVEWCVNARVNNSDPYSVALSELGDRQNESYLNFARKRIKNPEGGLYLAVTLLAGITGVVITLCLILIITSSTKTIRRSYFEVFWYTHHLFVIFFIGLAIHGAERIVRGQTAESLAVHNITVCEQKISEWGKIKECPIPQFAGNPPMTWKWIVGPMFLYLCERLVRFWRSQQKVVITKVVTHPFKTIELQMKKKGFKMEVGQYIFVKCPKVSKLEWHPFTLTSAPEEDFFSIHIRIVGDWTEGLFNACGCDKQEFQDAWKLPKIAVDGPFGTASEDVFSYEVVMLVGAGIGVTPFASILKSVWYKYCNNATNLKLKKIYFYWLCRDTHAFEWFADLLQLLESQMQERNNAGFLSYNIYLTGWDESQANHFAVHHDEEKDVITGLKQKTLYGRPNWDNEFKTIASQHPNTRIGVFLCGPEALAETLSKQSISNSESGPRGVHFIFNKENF
# Sequence of NADPH oxidase 5 (Homo sapiens) (Q96PH1 whole entry, looked up): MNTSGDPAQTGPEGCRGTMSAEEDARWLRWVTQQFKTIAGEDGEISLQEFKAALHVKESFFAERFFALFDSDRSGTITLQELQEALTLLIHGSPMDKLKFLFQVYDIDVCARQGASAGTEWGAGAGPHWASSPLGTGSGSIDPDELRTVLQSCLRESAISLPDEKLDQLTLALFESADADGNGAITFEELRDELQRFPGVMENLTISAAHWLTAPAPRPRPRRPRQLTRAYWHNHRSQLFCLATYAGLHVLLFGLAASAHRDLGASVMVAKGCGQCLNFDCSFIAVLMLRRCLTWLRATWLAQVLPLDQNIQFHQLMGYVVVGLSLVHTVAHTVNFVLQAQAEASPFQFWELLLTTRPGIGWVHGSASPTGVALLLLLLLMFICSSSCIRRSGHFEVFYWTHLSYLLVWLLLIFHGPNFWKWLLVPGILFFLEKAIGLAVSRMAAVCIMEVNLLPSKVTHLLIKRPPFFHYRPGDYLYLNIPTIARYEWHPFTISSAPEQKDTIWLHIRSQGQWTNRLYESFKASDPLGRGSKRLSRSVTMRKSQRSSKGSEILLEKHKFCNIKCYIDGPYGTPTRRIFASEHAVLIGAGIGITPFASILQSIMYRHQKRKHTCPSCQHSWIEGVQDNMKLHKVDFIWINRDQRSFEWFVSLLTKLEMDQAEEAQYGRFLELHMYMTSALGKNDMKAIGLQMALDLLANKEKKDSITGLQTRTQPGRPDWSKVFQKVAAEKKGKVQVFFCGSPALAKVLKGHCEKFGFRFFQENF
# Sequence of NADPH oxidase 4 (Homo sapiens) (Q9NPH5 whole entry, looked up): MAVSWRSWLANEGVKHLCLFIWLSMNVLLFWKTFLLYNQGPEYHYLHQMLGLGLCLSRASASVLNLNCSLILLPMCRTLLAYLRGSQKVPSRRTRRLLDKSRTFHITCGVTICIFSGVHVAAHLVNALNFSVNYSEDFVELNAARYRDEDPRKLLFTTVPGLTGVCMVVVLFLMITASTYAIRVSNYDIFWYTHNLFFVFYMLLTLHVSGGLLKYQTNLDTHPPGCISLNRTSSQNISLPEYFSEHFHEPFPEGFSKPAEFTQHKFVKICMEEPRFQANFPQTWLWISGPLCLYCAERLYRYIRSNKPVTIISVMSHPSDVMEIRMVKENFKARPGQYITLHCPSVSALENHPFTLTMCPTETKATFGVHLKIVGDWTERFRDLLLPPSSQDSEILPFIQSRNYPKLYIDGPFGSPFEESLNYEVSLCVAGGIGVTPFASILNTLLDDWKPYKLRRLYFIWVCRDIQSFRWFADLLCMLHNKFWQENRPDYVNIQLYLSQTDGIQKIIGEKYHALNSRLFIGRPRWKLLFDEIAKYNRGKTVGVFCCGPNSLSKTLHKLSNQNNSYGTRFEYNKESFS
Structure (SMILES),z-score [1],composite z-score [2],z-score [3],z-score [4],z-score [5],z-score [6],z-score [7],z-score [8],z-score [9],z-score [10],z-score [11],z-score [12],z-score [13],z-score [14],z-score [15],z-score [16],z-score [17],z-score [18],z-score [19],z-score [20]
Cc1ccc(S[C@]2(C(=O)NC3CC3)CC(=O)N(Cc3cc(C(F)(F)F)cc(C(F)(F)F)c3)[C@@H]2c2ccc(CO)cc2I)cc1,0.147 (inactive),-0.625,5.58 (inactive),0.774 (inactive),0.231 (inactive),0.229 (inactive),-0.185,1.52 (inactive),-1.62 (inactive),1.14,-0.155,-0.136,0.311,-2.53,-1.81,-0.9,-0.373 (inactive),-0.921,-2.03,0.851 (inactive)
C=CCC(OC(C)=O)[C@@H]1[C@@H](N(Cc2cc3ccccc3o2)C(=O)c2ccc(-c3ccccc3)cc2)c2cc(OCCCO)ccc2N1C(=O)c1ccc2ccccc2n1 (stereo not given in full),0.803 (inactive),-0.0534,1.01 (inactive),0.698 (inactive),-0.44 (inactive),0.655 (inactive),-0.113,1.88 (inactive),-0.895 (inactive),1.66,0.704,0.242,1.43,0.479,-0.11,2.66,0.229 (inactive),-0.202,1.32,0.967 (inactive)
O=C1O[C@H](c2ccccc2)[C@H](c2ccccc2)N2[C@H]1[C@@H](C(=O)N1CCN(c3ncccn3)CC1)[C@]1(C(=O)Nc3ccccc31)[C@H]2c1ccc(O)cc1,0.649 (inactive),0.0262,1.24 (inactive),1.01 (inactive),-0.236 (inactive),1.01 (inactive),0.0782,0.898 (inactive),-1.54 (inactive),1.65,0.947,1.36,0.406,-1.28,-4,-1.26,1.04 (inactive),-1.06,0.183,0.371 (inactive)
C[C@H]1C2[C@H](Cc3ccccc3)NC(=O)[C@]23C(=O)NCC(=O)N2CCC[C@H]2C(=O)NC/C=C\C/C=C/C3[C@@H]2O[C@]12C (stereo not given in full),0.822 (inactive),-0.193,-0.0865 (inactive),-0.387 (inactive),-0.62 (inactive),-0.113 (inactive),0.255,0.212 (inactive),1.07 (inactive),0.649,0.379,0.491,0.409,0.163,-0.547,-0.324,0.0628 (inactive),-1.03,0.227,0.87 (inactive)
O=C1C2C=CC(C(O)C(c3ccccc3)c3ccccc3)N(Nc3ccccc3)C2C(=O)N1c1ccccc1 (stereo not given),-0.606 (inactive),0.591,1.85 (inactive),1.71 (inactive),0.331 (inactive),1.41 (inactive),-1.25,-1.72 (inactive),-4.94 (inactive),-2.54,0.758,-0.835,1.82,0.032,-0.213,-0.335,-1.64 (inactive),-0.305,-0.401,-0.876 (inactive)
CCCCC(=C=CC[C@@H](O)c1cccc(OCCO)c1)C[C@@H](O)COCc1ccccc1,1.76 (inactive),-0.101,16.3 (active),1.3 (inactive),0.605 (inactive),-1.07 (inactive),2.58,-1.61 (inactive),-1.01 (inactive),-2.47,1.1,1.79,1.3,-1.21,0.286,-0.0343,0.436 (inactive),-0.785,-0.91,-0.0721 (inactive)
C=CC[C@]1(C(=O)NCCCOC)N=C(c2ccc(OCCCO)cc2)O[C@H]1c1ccccc1,0.898 (inactive),-0.0172,12.3 (active),0.912 (inactive),0.932 (inactive),0.643 (inactive),0.727,-2.35 (inactive),-0.164 (inactive),-0.87,0.0753,0.301,-1.1,-0.464,0.511,0.238,0.171 (inactive),-0.446,-0.607,1.32 (inactive)
CC(C)C[C@H]1NC(=O)[C@@]23C(=O)N[C@@H](Cc4ccccc4)C2[C@H](C)[C@@]2(C)O[C@H]2C3/C=C/C/C=C\CNC(=O)[C@@H]2CCCN2C1=O (stereo not given in full),-1.09 (inactive),-0.0544,0.0869 (inactive),-0.26 (inactive),-0.875 (inactive),-0.234 (inactive),0.0247,0.708 (inactive),1.29 (inactive),0.968,0.0246,-0.0768,-0.54,-1.41,-0.531,-0.831,0.244 (inactive),0.868,-0.391,-0.659 (inactive)
O=C1C2C=CC(C(O)c3cccc(O)c3)N(Nc3ccccc3F)C2C(=O)N1c1ccccc1 (stereo not given),0.906 (inactive),0.137,9.49 (active),1.43 (inactive),0.868 (inactive),0.0443 (inactive),3,-4.98 (inactive),-5.16 (inactive),-6.27,-0.769,0.906,-1.28,-1.95,-1.9,-1.66,-1.85 (inactive),0.742,-1.64,0.249 (inactive)
